Experimental data taken from PubChem BioAssay (NCI).
About 83,000 compounds went through this panel and 20% of them were active in at least one assay; those are over-represented in the sample as a whole.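 For each line, cells grew in 96-well plates with the test compound present at a single concentration for 48 hours.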 Values without a mark were called inactive. Calls of active or inactive are those of the source. The calls were made as follows: active = growth percent below 10; inactive = the rest.

Key:
Test in all cases: NCI-60 one-dose screen, 48 h (100 = growth as untreated, 0 = no growth, -100 = all killed)
Settings in all cases: 10 µM unless noted
[1] = tested on: SR leukemia
[2] = tested on: RPMI-8226 leukemia
[3] = tested on: OVCAR-8 ovarian
[4] = tested on: OVCAR-5 ovarian
[5] = tested on: OVCAR-4 ovarian
[6] = tested on: SK-OV-3 ovarian
[7] = tested on: IGROV1 ovarian
[8] = tested on: OVCAR-3 ovarian
[9] = tested on: HS 578T breast
[10] = tested on: NCI/ADR-RES ovarian
[11] = tested on: T-47D breast
[12] = tested on: BT-549 breast
[13] = tested on: MDA-MB-435 melanoma
[14] = tested on: SW-620 colon
[15] = tested on: MCF7 breast
[16] = tested on: HCT-116 colon
[17] = tested on: HCC-2998 colon
[18] = tested on: KM12 colon

Compound	growth [1]	growth [2]	growth [3]	growth [4]	growth [5]	growth [6]	growth [7]	growth [8]	growth [9]	growth [10]	growth [11]	growth [12]	growth [13]	growth [14]	growth [15]	growth [16]	growth [17]	growth [18]
CCCCCCCCCCCCCCCCCC1=NCCN1CCO	7.41% (active)	78.9%	70.5%	82.7%	115%	97.9%	25.7%	77%	85.8%	84.5%	95%	91.5%	101%	65.2%	74.3%	65.1%	61.3%	
COc1cc2ncnc(Nc3ccc(S(=O)(=O)Nc4nccs4)cc3)c2cc1OCCCN1CCOCC1	108%	106%	103%	106%	107%	96.2%	106%	101%	99.9%	102%	106%	119%	101%	103%	105%	100%	104%	101%
Nc1c(Br)cc2c(c1Br)Cc1cc(Cl)ccc1-2	80%	105%	96.8%	93.2%	95.1%	82.5%	84.3%	104%	91.9%	95.8%	66%	128%	102%	98.2%	80.6%	97.1%	102%	98.7%
CC(C)[C@@]12C[C@@H](OC(=O)[C@H]3CO3)[C@@](C)(O1)[C@@H]1CC[C@@H](C)[C@H]1[C@@H]2OC(=O)/C=C/c1ccccc1	69.4%	72.7%	11.1%	100%	92%	76.5%	85.7%	87%	-23.9% (active)	31.1%	49.4%	21.4%	98.2%	94.8%	62.4%	65.8%	105%	103%
CO[C@H](C(=O)[C@@H](O)[C@@H](C)O)[C@@H]1Cc2cc3cc(O[C@H]4C[C@@H](O[C@H]5C[C@@H](O)[C@H](O)C(C)O5)[C@H](O)C(C)O4)c(C)c(O)c3c(O)c2C(=O)[C@H]1O[C@H]1C[C@@H](O[C@H]2C[C@@H](O[C@H]3C[C@](C)(O)C(=O)C(C)O3)[C@@H](O)C(C)O2)[C@H](O)C(C)O1 (some centres undefined)	8.44% (active)	-21% (active)	2.48% (active)	13.1%	8.45% (active)	9.52% (active)	12.2%	-12.5% (active)	-13.8% (active)	76%	-8.49% (active)	-24.5% (active)	-41.3% (active)	8.29% (active)	6.66% (active)	4.55% (active)	-9.52% (active)	1.23% (active)
c1cn2cc(-c3ccc4ncn(C5CCCCC5)c4c3)nc(-c3ccc4c(c3)ncn4C3CCCCC3)c2n1	2.47% (active)	-37.9% (active)	-24.1% (active)	-24% (active)	2.84% (active)	-71.9% (active)	-41.9% (active)	-85.2% (active)	3.4% (active)	1.11% (active)	-17.7% (active)	-48.9% (active)	-73% (active)	-3.82% (active)	-3.78% (active)	-61.4% (active)	-93.4% (active)	-61.1% (active)
CC(C)CCC(=O)[C@@H](C)[C@H]1[C@@H](OC2OCC(O)C(O)C2NS(C)(=O)=O)C[C@H]2[C@@H]3CC=C4C[C@@H](O)CC[C@]4(C)[C@H]3CC[C@]12C (some centres undefined)	17%	-26.1% (active)	35.4%	64.5%	75.5%	0.627% (active)	61.2%	68.8%	-4.14% (active)	82.7%	43.6%	22%	1.92% (active)	11.9%	17.1%	24.9%	67.2%	47%
Cc1csc(N/N=C/c2ccncc2)n1	96.6%	131%	97.7%	112%	116%	101%	105%	112%	104%	107%	94%	105%	104%	103%	87.1%	97.6%	99.9%	106%
O=C(CC(=O)c1ccccc1F)Nc1ccc([N+](=O)[O-])cc1	77.7%	68.4%	97.4%	104%	92.8%	108%	97.9%	109%	110%	103%	82.5%	89.7%	88.3%	109%	81.3%	90.5%	103%	99.8%
COc1cc2c(=O)n(CCCN(C)C)c3c4cc[nH]c4ncc3c2cc1OC	15.7%	22.2%	27.8%	71%	34.7%	42.8%	45.2%	49.1%	65%	89.4%	63.9%	72.5%	51%	24.9%	15.5%	16.8%	55.7%	19.2%
CCOC(=O)Nc1ccc2nc(Sc3ccc(Cl)cc3)sc2c1	9.2% (active)	21.5%	44.6%	85.9%	50.3%	22.5%	43.4%	0.656% (active)	50.8%	14%	36.4%	58.5%	1.41% (active)	29%	16.7%	30.5%	57.1%	26.9%
Nc1ccc(C2=NNC(=O)Cc3cc4c(cc32)OCCO4)cc1Cl	19.6%	56.2%	60.1%	69.7%	87.8%	57.1%	40.8%	-14.1% (active)	62.2%	12%	44.2%	48.5%	-19.2% (active)	18.7%	18.8%	20.1%	61.9%	16%
CCN(CC)CCCC(C)Nc1c(-c2ccccc2)cnc2cc(Cl)ccc12 (centres undefined)	7.58% (active)	27.4%	71.3%	83.4%	83%	89.7%	36.5%	82.4%	70.3%	79.6%	-44.9% (active)	87.4%	38.2%	70.3%	59.1%	36.2%	73.4%	65.3%
O=C(CSc1nnc(Cc2ccccc2Nc2c(Cl)cccc2Cl)n1-c1ccccc1)N1N=C(c2ccc3ccccc3c2)CC1c1ccc(Cl)cc1 (centres undefined)	97.2%	95.6%	107%	99.8%	88.7%	93.8%	89.5%	104%	111%	101%	71.5%	103%	98.8%	108%	95%	86.4%	93.7%	108%
CC(C)=CC[C@@H]1CC2(CC=C(C)C)C(=O)C(OC3(C(=O)c4ccccc4)C(=O)C4(CC=C(C)C)C[C@@H](CC=C(C)C)C(C)(C)C(CC=C(C)C)(C4=O)C3=O)(C(=O)c3ccccc3)C(=O)C(CC=C(C)C)(C2=O)C1(C)C (some centres undefined)	4.95% (active)	-23% (active)	1.06% (active)	14.9%	20.4%	2.61% (active)	15.5%	-9.05% (active)	1.98% (active)	5.81% (active)	1.58% (active)	-2.41% (active)	6.28% (active)	9.62% (active)	2.12% (active)	-33.4% (active)	10.7%	6.68% (active)
